This note sets out measurements from PubChem BioAssay (NCI).

The nature of assay [1]: NCI Yeast Anticancer Drug Screen. Data for the rad50 strain (AID 155).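 Note: 0% = growth of vehicle-only cultures of the same strain.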 As to conditions: S. cerevisiae rad50 strain growth inhibition; at 50.0 µM; stronger effect = higher value. Put shortly: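 Growth of the mutant yeast was measured after compound exposure and referenced to vehicle-treated cultures.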
Assay [2] can be described thus: NCI Yeast Anticancer Drug Screen. Data for the mec2-1 strain (AID 157). As to conditions: S. cerevisiae mec2-1 strain, at 50.0 µM, stronger effect = higher value. An outline of the steps:
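Vehicle-treated cultures served as reference for growth inhibition of compound-exposed mec2-1 yeast.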

Assay [3] can be described thus: NCI Yeast Anticancer Drug Screen. Data for the sgs1 mgt1 strain (AID 161).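 Note: 0% = growth of cultures given vehicle only.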 The following applies: S. cerevisiae sgs1 mgt1 strain, at 50.0 µM, stronger effect = higher value. An outline of the steps: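 Inhibition of yeast growth, normalised to vehicle-treated controls, is reported for a strain bearing genetic alterations in DNA damage repair.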
Assay [4] is described as follows: NCI Yeast Anticancer Drug Screen. Data for the cln2 rad14 strain (AID 165).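 Note: 0% = growth equal to vehicle treated cultures.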 The following applies: S. cerevisiae cln2 rad14 strain, at 50.0 µM, stronger effect = higher value. Put shortly:
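Each compound was tested on cln2 rad14 yeast. Inhibition of growth was calculated against vehicle-exposed controls.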

Assay [5] in a line: NCI Yeast Anticancer Drug Screen. Data for the bub3 strain (AID 167). The following applies: S. cerevisiae bub3 mutant strain, at 50.0 µM, stronger effect = higher value. Put shortly: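 Whole-cell yeast assay. The mutant strain was incubated with compounds, and growth inhibition was determined by comparison with vehicle-treated cells.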
A short description of assay [6]: NCI Yeast Anticancer Drug Screen. Data for the mlh1 rad18 strain (AID 175). As to conditions: S. cerevisiae mlh1 rad18 strain growth inhibition; at 50.0 µM; stronger effect = higher value. Put shortly:
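Vehicle-treated cultures served as the reference for growth inhibition in a yeast strain carrying DNA damage repair alterations exposed to each compound.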

The panel holds about 79,000 compounds, 15% with a hit somewhere; the sample as a whole holds those more often. Unmarked numbers belong to inactive results. Activity calls are given as the source filed them. Cut-off read from the data, not from the text of the source: active = growth inhibition above about 70%; inactive = the rest.

Take `COc1cc(Br)c(C2SCC(=O)N2c2nncs2)cc1OC` (stereo unspecified): the growth inhibition was 1.55% in assay [1]; 11.3% in assay [2]; 7.9% in assay [3]; 0.7% in assay [4]; -2.15% in assay [5]; 26.6% in assay [6].

As for `CCCCCCCCCCCCCCCCCCn1cnc2c(=S)nc[nH]c21`, the growth inhibition in assay [1] is -37.5%; in assay [2], -2.2%; in assay [3], -0.75%; in assay [4], -20.5%; in assay [5] it was 0.5%; in assay [6], -34.1%.

On to `Cn1cc(Cc2ccc(-c3ccccc3)cc2)c(=O)c(Cc2ccc(-c3ccccc3)cc2)c1`, for which the growth inhibition in assay [1] was 30.6%; in assay [2], 6.75%; in assay [3], -2.9%; in assay [4] it was 12.5%; in assay [5] it was 3.9%; in assay [6], 27.8%.

For the compound `CC1=CC(=O)c2cc(C)ccc2C1=O`, the growth inhibition in assay [1] was 6.1%; in assay [2], -15%; in assay [3] it was -8.35%; in assay [4], -32.5%; in assay [5], -2.95%; in assay [6], -3.25%.

Consider `CC(=O)Nc1nc(NC(C)=O)c2nc(C)cnc2n1`, for which the growth inhibition in assay [1] was 4.45%; in assay [2] it was 20.6%; in assay [3] it was -2.35%; in assay [4], 24.4%; in assay [5], 10.6%; in assay [6], 25.2%.

With `N#CC(=C1CCN(Cc2ccccc2)CC1)c1ccccc1`, the growth inhibition is 37.2% in assay [1]; 12.7% in assay [2]; 44.8% in assay [3]; 47.6% in assay [4]; 63.5% in assay [5]; 35.2% in assay [6].

With `Clc1nc(Cl)c2ncn(C3CCCO3)c2n1` (stereo unspecified), the growth inhibition was -23.1% in assay [1]; -10% in assay [2]; 14.7% in assay [3]; -40% in assay [4]; 44% in assay [5]; 4.95% in assay [6].

Regarding `CCCCCCCCCCCCCCCCCC(=O)OCC([N+](=O)[O-])([N+](=O)[O-])[N+](=O)[O-]`, the growth inhibition in assay [1] was -9.3%; in assay [2], -1.3%; in assay [3] it was -5.3%; in assay [4] it was -19%; in assay [5] it was -26.1%; in assay [6] it was 1.9%.

With `CCNC(=S)NC1CCCCC1`, the growth inhibition was -8.35% in assay [1]; 5.15% in assay [2]; 3.65% in assay [3]; -4.05% in assay [4]; -13.1% in assay [5]; 12.3% in assay [6].

With `N#Cc1c(C#N)c(-c2ccco2)n(/N=C/c2ccco2)c1N`, the growth inhibition in assay [1] was 4.55%; in assay [2], 0.6%; in assay [3], -34.5%; in assay [4], -6.75%; in assay [5], -25.8%; in assay [6], -37.4%.

Take `COc1cc2cc3c4cc(OC)c(OC)cc4cc[n+]3c(CCC(=O)O)c2cc1OC` (tested in a mixture with another compound): the growth inhibition in assay [1] is 10.4%; in assay [2] it was -2.75%; in assay [3], -8.25%; in assay [4], -4%; in assay [5] it was 9.35%; in assay [6] it was -0.1%.

As to `O=C(NN1C(=O)c2cccc3cccc(c23)C1=O)NN1C(=O)c2cccc3cccc(c23)C1=O`, the growth inhibition was 98.2% (active) in assay [1]; 99.4% (active) in assay [2]; 98.2% (active) in assay [3]; 99.5% (active) in assay [4]; 99.2% (active) in assay [5]; 99% (active) in assay [6].

Take `CN(N)c1nc2c(N)ncnc2n1C1OC(CO)C(O)C1O` (stereo unspecified): the growth inhibition in assay [1] was 25.9%; in assay [2], 24.1%; in assay [3], 30.6%; in assay [4], 13.8%; in assay [5], 30%; in assay [6], 48.3%.

Turning to `CSC(=Nc1ccc([N+](=O)[O-])cc1C#N)NC(=O)c1ccccc1`, the growth inhibition in assay [1] is -28.2%; in assay [2], -19.9%; in assay [3], -29.1%; in assay [4] it was -15.1%; in assay [5], -16.8%; in assay [6], 9.55%.

As for `CCC(C)C(CC)C(=O)N(C)C(=O)N(C)C(C)=O` (stereo unspecified), the growth inhibition in assay [1] was -19.2%; in assay [2], 33.3%; in assay [3], 4.5%; in assay [4] it was -33.5%; in assay [5], 13.7%; in assay [6] it was 12.5%.

Turning to `COC(=O)c1ccccc1C1CN=NC12Cc1c(ccc3c1CCC3)C2=O` (stereo unspecified), the growth inhibition was -4.35% in assay [1]; -5.95% in assay [2]; -15.1% in assay [3]; -9.7% in assay [4]; 27.9% in assay [5]; -0.85% in assay [6].

For `C=CCS(=O)(=O)c1ccc(Cl)cc1`, the growth inhibition was 1.95% in assay [1]; 2.25% in assay [2]; -20.5% in assay [3]; -24.6% in assay [4]; 0.95% in assay [5]; -22.2% in assay [6].

Regarding `COc1cc(C2c3cc4c(cc3OC(C)(OC)C2C(C)=O)OCO4)cc(OC)c1O` (stereo unspecified), the growth inhibition is 4.05% in assay [1]; -6.25% in assay [2]; -24.6% in assay [3]; -2.9% in assay [4]; -1.2% in assay [5]; -0.35% in assay [6].

As for `COc1ccc2c(c1)CC/C(=C\C1(Sc3ccccc3)CC1)C2O` (stereo unspecified), the growth inhibition in assay [1] was -12.1%; in assay [2] it was -3.35%; in assay [3] it was -10.2%; in assay [4], -16.6%; in assay [5] it was -10.7%; in assay [6], -15.8%.

Turning to `Cc1cn(C2OC(CO[Si](C)(C)C(C)(C)C)C(N(C)O[Si](C)(C)C(C)(C)C)C2[Se]c2ccccc2)c(=O)[nH]c1=O` (stereo unspecified), the growth inhibition in assay [1] is -15.5%; in assay [2] it was -3.1%; in assay [3], 0.5%; in assay [4] it was -8.65%; in assay [5] it was -9.85%; in assay [6], -15.2%.

On to `COc1cnn(-c2ccccc2)c(=O)c1Cl`, for which the growth inhibition in assay [1] is -1.4%; in assay [2], -7.35%; in assay [3], -1.85%; in assay [4] it was -3.7%; in assay [5], 0.8%; in assay [6], -13.9%.
